Active and inactive are the calls of the source. The calls were made as follows: active = hit-call score of the fitted dose curve at least 0.9, where 1 is the maximum; inactive = score below 0.9.
Experiments:
[1] = ATG_E_Box_CIS: Attagene CIS-FACTORIAL HepG2 Assay for human Enhancer Box (E-box) (AID 2282936); details: HepG2 E-box cis-reporter transcription, actives raise or lower the signal
Summary of the method: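 Fluorescent reporter fragments separated by capillary electrophoresis gave the signal; mRNA came from HepG2 cells transfected with cis-element reporters and treated 24 h. Curves fitted bidirectionally relative to DMSO controls.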

[2] = ATG_M_61_CIS: Attagene CIS-FACTORIAL HepG2 Assay for M61 Transcription Factor (Internal Marker) (AID 2282937); details: HepG2 Attagene CIS-FACTORIAL M61 internal marker reporter; actives raise or lower the signal
Summary of the method: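 Cells were transfected with reporter units under cis-regulatory promoters, treated with chemicals for 24 h, then lysed for RNA. Reporter transcripts were quantified by RT-PCR and capillary electrophoresis, and activity was fitted bidirectionally against DMSO.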

[3] = ATG_EGR_CIS: Attagene CIS-FACTORIAL HepG2 Assay for human Early Growth Response 1 (EGR1) (AID 2282938); details: HepG2 Attagene CIS-FACTORIAL EGR reporter mRNA; actives raise or lower the signal
Summary of the method: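 Endogenous TF activity in HepG2 liver cells was gauged through cis-promoter reporter constructs transiently transfected. After 24 h dosing, reporter mRNA was quantified by RT-PCR and capillary electrophoresis, and curves fitted in both directions versus DMSO.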

[4] = ATG_M_19_CIS: Attagene CIS-FACTORIAL HepG2 Assay for M19 Transcription Factor (Internal Marker) (AID 2282939); details: HepG2 Attagene CIS-FACTORIAL M19 internal marker reporter; actives raise or lower the signal
Summary of the method: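 Readout: fluorescent reporter-transcript fragments by capillary electrophoresis after RT-PCR. Human HepG2 liver cells carried transfected MRTU constructs reporting endogenous transcription-factor activity; exposure 24 h. Gain or loss of signal fitted relative to DMSO.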

[5] = ATG_ERE_CIS: Attagene CIS-FACTORIAL HepG2 Assay for Estrogen Response Element (ERE) (AID 2282940); details: HepG2 ERE cis-reporter, Attagene RNA transcript; actives raise or lower the signal
Summary of the method: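 Readout: reporter mRNA induction by RT-PCR, FAM-labelled primer extension, HpaI digestion and capillary electrophoresis, 24 h after dosing transfected HepG2 cells. Endogenous transcription factors act on cis-element-regulated reporters. Gain or loss fitted against DMSO.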

[6] = ATG_Ets_CIS: Attagene CIS-FACTORIAL HepG2 Assay for human Erythroblast Transformation Specific (ETS) (AID 2282941); details: HepG2 ETS cis-reporter transcription, actives raise or lower the signal
Summary of the method: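 Endogenous transcription factor activity read as reporter mRNA via RT-PCR and capillary electrophoresis, with gain or loss fitted bidirectionally against DMSO. Human HepG2 liver cells, transiently transfected CIS reporter constructs, 24 h exposure.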

[7] = molecular target: Hepatocyte nuclear factor 3-beta (Homo sapiens) (UniProt Q9Y261); assay: ATG_FoxA2_CIS: Attagene CIS-FACTORIAL HepG2 Assay for human Forkhead box A2 (FOXA2) (AID 2282942); details: HepG2 cis-reporter transcription factor activity, 24 h; actives raise or lower the signal
Summary of the method: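 Endogenous transcription factor activity was read in HepG2 cells carrying transiently transfected cis-promoter reporter units. After 24 h dosing, reporter mRNA was quantified by RT-PCR and capillary electrophoresis, and values fitted bidirectionally versus DMSO.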

[8] = ATG_FoxO_CIS: Attagene CIS-FACTORIAL HepG2 Assay for human Forkhead box O (FoxO) (AID 2282943); details: HepG2 Attagene cis-reporter, FoxO element, mRNA; actives raise or lower the signal
Summary of the method: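 Endogenous transcription factor activity read from multiplexed cis-promoter reporter transcripts in transiently transfected HepG2, 24 h after dosing. Reporter RNA measured via RT-PCR plus capillary electrophoresis of FAM-labeled products; gain or loss relative to DMSO.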

[9] = ATG_GATA_CIS: Attagene CIS-FACTORIAL HepG2 Assay for human GATA Binding Protein (AID 2282944); details: HepG2 GATA cis-element reporter, Attagene multiplex mRNA; actives raise or lower the signal
Summary of the method: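 Read-out: fluorescent reporter mRNA fragments resolved by capillary electrophoresis after RT-PCR. Human liver HepG2 cells carried transiently transfected cis-regulated reporter constructs; chemicals incubated 24 h; gain or loss of signal fitted relative to DMSO.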

[10] = ATG_GLI_CIS: Attagene CIS-FACTORIAL HepG2 Assay for human Zinc Finger Protein GLI1 (AID 2282945); details: HepG2, Attagene cis-factorial reporter mRNA, GLI element; actives raise or lower the signal
Summary of the method: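 Bidirectional curve fits relative to DMSO, using reporter mRNA levels from RT-PCR plus capillary electrophoresis. Cells were HepG2 transiently carrying cis-regulated reporter constructs, harvested 24 h after dosing.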

Measured: AC50

Chain of Hepatocyte nuclear factor 3-beta (Homo sapiens) (Q9Y261 whole entry, looked up): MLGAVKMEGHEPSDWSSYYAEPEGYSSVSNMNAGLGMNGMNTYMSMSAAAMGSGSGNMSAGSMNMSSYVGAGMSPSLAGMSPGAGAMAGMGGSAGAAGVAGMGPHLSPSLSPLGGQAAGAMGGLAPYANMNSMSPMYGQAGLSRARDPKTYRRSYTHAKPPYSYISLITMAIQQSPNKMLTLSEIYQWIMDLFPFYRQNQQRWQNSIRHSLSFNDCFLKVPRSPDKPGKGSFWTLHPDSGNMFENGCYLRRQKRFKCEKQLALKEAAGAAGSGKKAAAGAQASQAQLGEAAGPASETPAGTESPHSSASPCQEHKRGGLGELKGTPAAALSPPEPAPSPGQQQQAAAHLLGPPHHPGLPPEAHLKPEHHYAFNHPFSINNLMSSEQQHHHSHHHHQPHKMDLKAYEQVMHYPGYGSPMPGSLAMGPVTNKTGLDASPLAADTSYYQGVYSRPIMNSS

C=C(C)CCO
inactive: all assays above

CCN(CC)c1ccc(C(=O)c2ccccc2C(=O)O)c(O)c1
not listed: [9]
inactive: all other assays above

CCc1c(C(=O)O)c(=O)cnn1-c1ccc(Cl)cc1
active: [5] 28.5 µM
inactive: all other assays above

O=C1CCCCCN1SSN1CCCCCC1=O
active: [1] 182 µM | [3] 162 µM | [10] 155 µM
not listed: [7]
inactive: all other assays above

O=P(O)(O)Oc1ccccc1
not listed: [9]
inactive: all other assays above

Nc1ccc(Cl)cc1Cl
not listed: [7]
inactive: all other assays above

[Cl][In]([Cl])[Cl]
active: [5] 163 µM
not listed: [7]
inactive: all other assays above

O=CC1CC1
not listed: [7]
inactive: all other assays above

O=C1CCCC(=O)O1
not listed: [9]
inactive: all other assays above

CCCCCCCCCCCCCCCCCC#N
not listed: [9]
inactive: all other assays above

CC(C)COC(=O)C=Cc1ccccc1
not listed: [9]
inactive: all other assays above

CC(=O)c1ccc2c(c1)CCCC2
inactive: all assays above

CC/C=C\CCOC(=O)CCCCC
not listed: [7] | [9] | [10]
inactive: all other assays above

O=S(=O)(O)c1cc(S(=O)(=O)O)c2ccc3c(S(=O)(=O)O)cc(S(=O)(=O)O)c4ccc1c2c43
not listed: [9]
inactive: all other assays above

CC=CC(=O)N(CC)c1ccccc1C
not listed: [7]
inactive: all other assays above

O=C(c1ccccc1)c1ccc(O)c(O)c1O
active: [5] 27 µM
not listed: [7]
inactive: all other assays above

CCN(Cc1cccc(S(=O)(=O)O)c1)c1ccc(C(=C2C=CC(=[N+](CC)Cc3cccc(S(=O)(=O)[O-])c3)C=C2)c2ccccc2)cc1
not listed: [7]
inactive: all other assays above

C=C[C@](C)(O)CC[C@@H]1[C@@]2(C)CCCC(C)(C)[C@@H]2CC[C@@]1(C)O
not listed: [7]
inactive: all other assays above

C1=Cc2ccccc2C1
active: [5] 44.3 µM
inactive: all other assays above

CC(CC=O)CCCC(C)(C)O (configuration not stated)
inactive: all assays above

CCOC(=O)CC(C(C)=O)C(C)=O
not listed: [7]
inactive: all other assays above

N#CCc1ccc(Cl)cc1Cl
inactive: all assays above

CC1=Nc2ccc3ccccc3c2C1(C)C
not listed: [9]
inactive: all other assays above

C=C(C)C(=O)OCCOc1ccccc1
not listed: [9]
inactive: all other assays above

[Cl][Nd]([Cl])[Cl]
not listed: [7]
inactive: all other assays above

CCCCCCCCc1ccc(Nc2ccc(CCCCCCCC)cc2)cc1
not listed: [7]
inactive: all other assays above

CCCCCCCCC(=O)OCC
not listed: [9]
inactive: all other assays above

From PubChem BioAssay (EPA / NIEHS)
